From PubChem BioAssay (Tox21)
Records with an inconclusive call do not appear. Where a call stands in place of a potency, no number is given. Activity calls are given as the source filed them. Unless noted, calls come from the whole dose curve; as a rule, active = well fitted cell-killing curve with a large enough effect in the repeat runs; inconclusive = weak or mixed curves, or effect the other way; inactive = no such curve, though single readings can be large or run the other way.

assay: qHTS assay to identify small molecule antagonists of the peroxisome proliferator-activated receptor gamma (PPARg) signaling pathway - cell viability counter screen (AID 743194); conditions: PPARg-bla HEK293H viability, CellTiter-Glo luminescence, 17 h, co-treated with 50 nM rosiglitazone; series mostly up to 62.6 µM; note: nearly all actives have a fitted effect of over 55% in size
How it was run: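 PPARg-UAS-bla HEK293H cells were plated, rested 5 h at 37 C, then treated with compounds plus rosiglitazone (50 nM final) for 17 h at 37 C; viability was then read by CellTiter-Glo luminescence after 30 min at room temperature.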

Row | SMILES | outcome | activity change, negative = cytotoxicity
1 | CN=C(NC#N)Nc1ccc(C2=NNC(=O)CC2C)cc1 (stereo not drawn) | inactive | –
2 | O=C(OCC1(COC(=O)c2cccnc2)CCCC(COC(=O)c2cccnc2)(COC(=O)c2cccnc2)C1O)c1cccnc1 | inactive | –
3 | OCCN(CCO)c1cccc(Cl)c1 | inactive | –
4 | CCCC/C=C\CCCCCCCCCC=O | inactive | –
5 | CC(C)(C)OC(=O)c1ccc(O)cc1 | inactive | –
6 | CC/C=C\CC1=C(C)CCC1=O | inactive | –
7 | N#Cc1ccc(C(=O)O)cc1 | inactive | –
8 | O=C(NCCN1CCOCC1)c1ccc(Cl)cc1 | inactive | –
9 | CC(C)CC(C)CC(C)CC(C)COC(=O)c1ccccc1C(=O)OCC(C)CC(C)CC(C)CC(C)C (stereo not drawn) | inactive | –
10 | CCCOC(OCCC)OCCC | inactive | –
11 | CNC(=O)[C@H]1O[C@@H](n2cnc3c(NCc4cc(Cl)ccc4OCc4cc(C)no4)ncnc32)[C@H](O)[C@@H]1N | inactive | –
12 | FC(F)(F)c1ccccc1-n1ccnc1 | inactive | –
13 | CC1COc2ccccc2N1 (stereo not drawn) | inactive | –
14 | O=C(O)c1cc(Br)c(O)c(Br)c1 | inactive | –
15 | C=CC(OCC)OCC | inactive | –
16 | CCOCCOCCOCC | inactive | –

Row | SMILES | outcome | activity change, negative = cytotoxicity
17 | CCO[Si](CCCS)(OCC)OCC | inactive | –
18 | Cc1ccccc1N=O | inactive | –
19 | COC(=O)C1CC(=O)C(C(=O)OC)CC1=O (stereo not drawn) | – | 17.9% [at 5.95 µM] (inactive)
20 | CC(=O)c1sc(C)nc1C | inactive | –
21 | CCC(C)(CCC(C)C)C(=O)O (stereo not drawn) | inactive | –
22 | CC(C)(C)c1cc(CCC(=O)NN)cc(C(C)(C)C)c1O | inactive | –
23 | O=S(=O)(O)CCN1CCN(CCO)CC1 | inactive | –
24 | CC(C)NCC(O)COc1cccc2[nH]ccc12 (stereo not drawn) | inactive | –
25 | CC(=O)N[C@@H](CCC(=O)O)C(=O)O | inactive | –
26 | c1ccc2c(c1)ccc1c3ccccc3ccc21 | inactive | –
27 | CCN(CC)CC(=O)Nc1c(C)cccc1C | inactive | –
28 | COc1ccc(OC)c(Cl)c1 | inactive | –
29 | CC(CN)CC(C)(C)CCN (stereo not drawn) | inactive | –
30 | O=C(NCC(O)CO)c1c(I)c(C(=O)NCC(O)CO)c(I)c(N(CCO)C(=O)CO)c1I (stereo not drawn) | inactive | –
31 | NCCS | inactive | –

assay: qHTS assay for small molecule agonists of the antioxidant response element (ARE) signaling pathway (AID 743202; active = well fitted activation curve with a large enough effect in the signal ratio in the repeat runs, not every such curve was filed as active; the % refers to the signal ratio; note: potency is the fitted concentration of half-maximal effect); conditions: HepG2 ARE-bla reporter, beta-lactamase FRET, 16 h; series mostly up to 73.3 µM
How it was run: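 Steps: seed ARE-bla HepG2 cells (2,000/well); incubate 5 h at 37 C; add compounds by pin tool; incubate 16 h at 37 C; add FRET substrate; read fluorescence after 2 h at RT.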

Row | SMILES | Potency | activation
32 | CCC(C=O)CC | inactive | –
33 | C[Si](C)(C)C | inactive | –
34 | N#Cc1ccc(C(=O)O)cc1 | inactive | –
35 | O=C(NCCN1CCOCC1)c1ccc(Cl)cc1 | inactive | –
36 | CC(C)CC(C)CC(C)CC(C)COC(=O)c1ccccc1C(=O)OCC(C)CC(C)CC(C)CC(C)C (stereo not drawn) | inactive | –
37 | CCCOC(OCCC)OCCC | inactive | –
38 | CNC(=O)[C@H]1O[C@@H](n2cnc3c(NCc4cc(Cl)ccc4OCc4cc(C)no4)ncnc32)[C@H](O)[C@@H]1N | inactive | –
39 | C=CC(OCC)OCC | 34 µM (active) | –
40 | C#CC(C)N(C)C(=O)Nc1ccc(Cl)cc1 (stereo not drawn) | inactive | –
41 | N[C@@H](COP(=O)(O)O)C(=O)O | inactive | –
42 | COC(=O)C1CC(=O)C(C(=O)OC)CC1=O (stereo not drawn) | – | -4.53% [at 8.36 µM] (inactive)
43 | CCC(C)(CCC(C)C)C(=O)O (stereo not drawn) | inactive | –
44 | CC(C)(C)c1cc(CCC(=O)NN)cc(C(C)(C)C)c1O | inactive | –
45 | CC(C)NCC(O)COc1cccc2[nH]ccc12 (stereo not drawn) | inactive | –
46 | CCN(CC)CC(=O)Nc1c(C)cccc1C | inactive | –
47 | CC(C)C[C@H](NC(=O)CNC(=O)[C@H](Cc1ccc(O)cc1)NC(=O)[C@H](CO)NC(=O)[C@H](Cc1c[nH]c2ccccc12)NC(=O)[C@H](Cc1cnc[nH]1)NC(=O)[C@@H]1CCC(=O)N1)C(=O)N[C@@H](CCCN=C(N)N)C(=O)N1CCC[C@H]1C(=O)NCC(N)=O (stereo in doubt) | inactive | –
48 | NCCS | inactive | –

assay: qHTS assay for small molecule agonists of the antioxidant response element (ARE) signaling pathway - cell viability counter screen (AID 743203; calls by dose curve; note: nearly all actives have a fitted effect of over 55% in size); conditions: ARE-bla HepG2 viability, CellTiter-Glo luminescence, 16 h; series mostly up to 73.3 µM
How it was run: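 Parallel cytotoxicity read-out for the ARE-bla screen: HepG2 reporter cells, 16 hrs with compounds, then CellTiter-Glo luminescence.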

Row | SMILES | outcome | viability change, negative = cytotoxic
49 | CN=C(NC#N)Nc1ccc(C2=NNC(=O)CC2C)cc1 (stereo not drawn) | inactive | –
50 | OCCN(CCO)c1cccc(Cl)c1 | inactive | –
51 | CCCC/C=C\CCCCCCCCCC=O | inactive | –
52 | CC(C)(C)OC(=O)c1ccc(O)cc1 | inactive | –
53 | CC/C=C\CC1=C(C)CCC1=O | inactive | –
54 | CCC(C=O)CC | inactive | –
55 | C[Si](C)(C)C | inactive | –
56 | N#Cc1ccc(C(=O)O)cc1 | inactive | –
57 | O=C(NCCN1CCOCC1)c1ccc(Cl)cc1 | inactive | –
58 | CCCOC(OCCC)OCCC | inactive | –
59 | CNC(=O)[C@H]1O[C@@H](n2cnc3c(NCc4cc(Cl)ccc4OCc4cc(C)no4)ncnc32)[C@H](O)[C@@H]1N | inactive | –
60 | FC(F)(F)c1ccccc1-n1ccnc1 | inactive | –
61 | CC1COc2ccccc2N1 (stereo not drawn) | inactive | –
62 | O=C(O)c1cc(Br)c(O)c(Br)c1 | inactive | –
63 | C=CC(OCC)OCC | inactive | –
64 | CCOCCOCCOCC | inactive | –
65 | N[C@@H](COP(=O)(O)O)C(=O)O | inactive | –
66 | Cc1ccccc1N=O | inactive | –
67 | COC(=O)C1CC(=O)C(C(=O)OC)CC1=O (stereo not drawn) | – | -0.839% [at 8.36 µM] (inactive)
68 | CC(=O)c1sc(C)nc1C | inactive | –
69 | CCC(C)(CCC(C)C)C(=O)O (stereo not drawn) | inactive | –
70 | CC(C)(C)c1cc(CCC(=O)NN)cc(C(C)(C)C)c1O | inactive | –
71 | O=S(=O)(O)CCN1CCN(CCO)CC1 | inactive | –
72 | CC(C)NCC(O)COc1cccc2[nH]ccc12 (stereo not drawn) | inactive | –
73 | CC(=O)N[C@@H](CCC(=O)O)C(=O)O | inactive | –
74 | CCN(CC)CC(=O)Nc1c(C)cccc1C | inactive | –
75 | CC(C)C[C@H](NC(=O)CNC(=O)[C@H](Cc1ccc(O)cc1)NC(=O)[C@H](CO)NC(=O)[C@H](Cc1c[nH]c2ccccc12)NC(=O)[C@H](Cc1cnc[nH]1)NC(=O)[C@@H]1CCC(=O)N1)C(=O)N[C@@H](CCCN=C(N)N)C(=O)N1CCC[C@H]1C(=O)NCC(N)=O (stereo in doubt) | inactive | –
76 | COc1ccc(OC)c(Cl)c1 | inactive | –
77 | CC(CN)CC(C)(C)CCN (stereo not drawn) | inactive | –
78 | NCCS | inactive | –
